# Data taken from PubChem BioAssay.
# Values without a mark were called inactive. Calls of active or inactive are those of the source.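 How the source made its calls, unless noted: active means compounds that lower viability of the colon cancer cells in the luminescence readout, with no numeric limit stated; inactive means the rest.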
# Assay: reduced SW480 viability measured with CellTiter-Glo, NPC library, primary (AID 1117343)
# Conditions: CellTiter-Glo luminescence; at 20 µM (top of the series) unless noted
row,SMILES,viability decrease (inhibition)
1,NC1[C@H]2CN(c3nc4c(cc3F)c(=O)c(C(=O)O)cn4-c3ccc(F)cc3F)C[C@@H]12 (stereo partly drawn),82.9% (active)
2,CCn1c(=O)c2c(nc(C=Cc3ccc(OC)c(OC)c3)n2C)n(CC)c1=O,4.6%
3,COc1ccc(CCN(C)CCCC(C#N)(c2cc(OC)c(OC)c(OC)c2)C(C)C)cc1OC (stereo not drawn),22%
4,N[C@@H](CC(=O)O)C(=O)O,-18.5%
5,C[C@]12CCC(=O)C=C1CC[C@@H]1[C@@H]2CC[C@@]2(C)[C@H]1CC[C@]2(O)C(=O)CO,12.3%
6,O=c1[nH]c(=O)n([C@H]2C[C@H](O)[C@@H](CO)O2)cc1Br,18.4%
7,CC1=C(CC(=O)O)c2cc(F)ccc2/C1=C\c1ccc(S(C)(=O)=O)cc1,88.7% (active)
8,CCN1CCc2nc(N)oc2CC1,-29.1%
9,NC(CO)(CO)CO,-8%
10,NC(=O)c1cn(Cc2c(F)cccc2F)nn1,11.5%
11,CSc1ccc(C(=O)c2[nH]c(=O)[nH]c2C)cc1,29%
12,CC(=O)Oc1cc(C(F)(F)F)ccc1C(=O)O,8.4%
13,NC(N)=NCCC[C@H](N)C(=O)O,8.2%
14,COC(=O)C1=C(C#N)NC(C)=C(C(=O)OC(C)C)C1c1cccc([N+](=O)[O-])c1 (stereo not drawn),65.8% (active)
15,CCCCCCCCCCCCCCCCO,21.5%
16,O=C1NC(=O)[C@@]2(CCOc3ccc(F)cc32)N1,-5.9%
17,COc1cc(C)c(C=CC(C)=CC=CC(C)=CC(=O)O)c(C)c1C,70.9% (active)
18,C[N+](C)(C)CCOC(=O)CCC(=O)OCC[N+](C)(C)C,-16.3%
19,Cc1nc2c([nH]1)c(=O)n(C)c(=O)n2Cc1ccco1,11.9%
20,OCCN1CCN(CC/C=C2/c3ccccc3Sc3ccc(C(F)(F)F)cc32)CC1,167% (active)

row,SMILES,viability decrease (inhibition)
1,CC(C)(C)c1ccc(C(=O)CCCN2CCC(OC(c3ccccc3)c3ccccc3)CC2)cc1,133% (active)
2,Nc1cc(=O)[nH]c(N)n1,71.1% (active)
3,CC(=O)[C@@]1(O)CC[C@H]2[C@@H]3CCC4=CC(=O)CC[C@]4(C)[C@H]3CC[C@@]21C,10.2%
4,COc1cc(C=O)ccc1O,49.1%
5,COC(=O)C1=C(C)NC(C)=C(C(=O)OC(C)(C)CN(C)CCC(c2ccccc2)c2ccccc2)C1c1cccc([N+](=O)[O-])c1 (stereo not drawn),127% (active)
6,CCC(=O)c1ccc2c(c1)N(CCCN(C)C)c1ccccc1S2,65.1% (active)
7,COC(=O)C(c1ccccc1Cl)N1CCc2sccc2C1 (stereo not drawn),18.6%
8,OCCN1CCN(CCCN2c3ccccc3C=Cc3ccccc32)CC1,80.2% (active)
9,CCNC(=O)N1CCN(CCCC(c2ccc(F)cc2)c2ccc(F)cc2)CC1,119% (active)
10,C(=C\c1ccccc1)/CN1CCN(C(c2ccccc2)c2ccccc2)CC1,97.3% (active)
11,Nc1cccc2c1CN(C1CCC(=O)NC1=O)C2=O (stereo not drawn),-19.5%
12,COC(=O)[C@@H](N)Cc1ccc(O)c(O)c1,64.7% (active)
13,CCCCc1ncc(/C=C(\Cc2cccs2)C(=O)O)n1Cc1ccc(C(=O)O)cc1,-13.7%
14,O=C(O)CN(CCOCCOCCN(CC(=O)O)CC(=O)O)CC(=O)O,-13.8%
15,CCCCCCCCCCCCCCC[C@H](O)[C@@H](N)CO,143% (active)
16,O=C(O)CP(=O)(O)O,10.9%
17,N[C@@H](COP(=O)(O)O)C(=O)O,-26.4%
18,O=S(=O)(O)Oc1ccc(C(c2ccc(OS(=O)(=O)O)cc2)c2ccccn2)cc1,-2.2%
19,CCN(CC)CCCN(c1ccccc1)C1Cc2ccccc2C1,53.5% (active)

# Assay: NPC library primary testing for decreased DLD-1 cell viability via CellTiter-Glo (AID 1117346;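 active means compounds that lower survival of DLD-1 colon cancer cells in the luminescence readout, no cutoff given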)
# Conditions: DLD-1 viability, CellTiter-Glo luminescence; at 20 µM (top of the series)
row,SMILES,viability decrease (inhibition)
1,NC1[C@H]2CN(c3nc4c(cc3F)c(=O)c(C(=O)O)cn4-c3ccc(F)cc3F)C[C@@H]12 (stereo partly drawn),58.6% (active)
2,CCn1c(=O)c2c(nc(C=Cc3ccc(OC)c(OC)c3)n2C)n(CC)c1=O,-22%
3,COc1ccc(CCN(C)CCCC(C#N)(c2cc(OC)c(OC)c(OC)c2)C(C)C)cc1OC (stereo not drawn),4.6%
4,N[C@@H](CC(=O)O)C(=O)O,1.6%
5,C[C@]12CCC(=O)C=C1CC[C@@H]1[C@@H]2CC[C@@]2(C)[C@H]1CC[C@]2(O)C(=O)CO,-6.8%
6,O=c1[nH]c(=O)n([C@H]2C[C@H](O)[C@@H](CO)O2)cc1Br,34.2%
7,CC1=C(CC(=O)O)c2cc(F)ccc2/C1=C\c1ccc(S(C)(=O)=O)cc1,90.1% (active)
8,CCN1CCc2nc(N)oc2CC1,-18%
9,NC(CO)(CO)CO,2.75%
10,NC(=O)c1cn(Cc2c(F)cccc2F)nn1,5.25%
11,CSc1ccc(C(=O)c2[nH]c(=O)[nH]c2C)cc1,9.15%
12,CC(=O)Oc1cc(C(F)(F)F)ccc1C(=O)O,5.4%
13,NC(N)=NCCC[C@H](N)C(=O)O,0%
14,COC(=O)C1=C(C#N)NC(C)=C(C(=O)OC(C)C)C1c1cccc([N+](=O)[O-])c1 (stereo not drawn),29.6% (active)
15,CCCCCCCCCCCCCCCCO,5.6%
16,O=C1NC(=O)[C@@]2(CCOc3ccc(F)cc32)N1,-7.9%
17,COc1cc(C)c(C=CC(C)=CC=CC(C)=CC(=O)O)c(C)c1C,78.6% (active)
18,C[N+](C)(C)CCOC(=O)CCC(=O)OCC[N+](C)(C)C,3.4%
19,Cc1nc2c([nH]1)c(=O)n(C)c(=O)n2Cc1ccco1,11.1%
20,OCCN1CCN(CC/C=C2/c3ccccc3Sc3ccc(C(F)(F)F)cc32)CC1,102% (active)

row,SMILES,viability decrease (inhibition)
1,CC(C)(C)c1ccc(C(=O)CCCN2CCC(OC(c3ccccc3)c3ccccc3)CC2)cc1,101% (active)
2,Nc1cc(=O)[nH]c(N)n1,13.6%
3,CC(=O)[C@@]1(O)CC[C@H]2[C@@H]3CCC4=CC(=O)CC[C@]4(C)[C@H]3CC[C@@]21C,-4.1%
4,COc1cc(C=O)ccc1O,3.27%
5,COC(=O)C1=C(C)NC(C)=C(C(=O)OC(C)(C)CN(C)CCC(c2ccccc2)c2ccccc2)C1c1cccc([N+](=O)[O-])c1 (stereo not drawn),92.5% (active)
6,CCC(=O)c1ccc2c(c1)N(CCCN(C)C)c1ccccc1S2,20.4%
7,COC(=O)C(c1ccccc1Cl)N1CCc2sccc2C1 (stereo not drawn),48.7%
8,OCCN1CCN(CCCN2c3ccccc3C=Cc3ccccc32)CC1,37.9%
9,CCNC(=O)N1CCN(CCCC(c2ccc(F)cc2)c2ccc(F)cc2)CC1,57.7% (active)
10,C(=C\c1ccccc1)/CN1CCN(C(c2ccccc2)c2ccccc2)CC1,99.3% (active)
11,Nc1cccc2c1CN(C1CCC(=O)NC1=O)C2=O (stereo not drawn),1.2%
12,COC(=O)[C@@H](N)Cc1ccc(O)c(O)c1,15.2%
13,CCCCc1ncc(/C=C(\Cc2cccs2)C(=O)O)n1Cc1ccc(C(=O)O)cc1,-4.6%
14,O=C(O)CN(CCOCCOCCN(CC(=O)O)CC(=O)O)CC(=O)O,1.8%
15,CCCCCCCCCCCCCCC[C@H](O)[C@@H](N)CO,104% (active)
16,O=C(O)CP(=O)(O)O,-7.2%
17,N[C@@H](COP(=O)(O)O)C(=O)O,-5.8%
18,O=S(=O)(O)Oc1ccc(C(c2ccc(OS(=O)(=O)O)cc2)c2ccccn2)cc1,-5.9% (active)
19,CCN(CC)CCCN(c1ccccc1)C1Cc2ccccc2C1,32.5%
